# Experimental data taken from ChEMBL document CHEMBL3988442, “University of Dundee, Small-Polar-MMV Screening Library” (2021).
# Out of some 48,000 compounds screened, about 13,000 (27%) showed an effect of 50% or more. This is one part of the list.
# Tested on: Wolbachia pipientis
# Experiment: Anti-Wolbachia Cell-Based Screen
# Format: functional
# Parameters: scale not given: in the data most compounds retested in dose-response had high values
# Conditions: 5 µM
row,SMILES,Percent Effect
1,O=C(c1scc2c1OCCO2)N1CCC(Cc2cccc(CO)c2)C1 (stereo not drawn),-12.67%
2,CCn1cnnc1CN(C)Cc1c[nH]nc1-c1ccc(F)cc1,6.499%
3,CS(=O)(=O)N[C@@H]1CCN(Cc2cccnc2)[C@H]1Cc1ccccc1.O=C(O)C(F)(F)F.O=C(O)C(F)(F)F,1.711%
4,Cc1[nH]c(=O)[nH]c(=O)c1CC(=O)N1CCC(Oc2ccc(F)cc2)CC1,-20.3%
5,Cc1nc(C(C)(C)NCc2ncc(C(C)C)o2)sc1C,0.4552%
6,Cc1ccc(CN2CCC3(CCN(Cc4ccncc4)CC3)CC2)cc1,-6.544%
7,NC(=O)c1cnc(NC(=O)CCc2ccco2)c(Cl)c1,-8.08%
8,COc1cccc2c1OCC(CNC(=O)COCC(F)(F)C(F)F)C2 (stereo not drawn),-0.4399%
9,Cn1cnnc1S(=O)(=O)C1CCN(S(=O)(=O)c2ccc(F)c(Cl)c2)CC1,-4.538%
10,Cc1ccc(N2CCc3ncnc(N(C)C)c3CC2)nn1,103.7%
11,CCSc1ccc(C(=O)N2CCC3(CC2)[C@H](O)C[C@@H]3O)s1,100.2%
12,CCNc1ccnc(NC2CCN(S(C)(=O)=O)CC2)n1,1.929%
13,NC(=O)C1CCN(CCCc2ccc(C(F)(F)F)cc2)CC1,5.084%
14,Cc1nn2c(N3CCCC(C(N)=O)C3)cc(-c3ccccc3)nc2c1C (stereo not drawn),-84.47%
15,Cc1cccc(-n2cc(C(=O)N3CCCC(n4cccn4)C3)nn2)c1 (stereo not drawn),4.017%
16,O=C1CC2(CCN(C(=O)c3ccccn3)C2)Nc2ccccc2N1 (stereo not drawn),110.2%
17,Cn1cnc(S(=O)(=O)N2CCCn3cnc(CN4CCCC4)c3C2)c1,1.863%
18,NC(=O)c1cc2c(nc1CCOCc1ccccc1)CCC2,91.73%
19,CN(CCOc1cccc(CNS(C)(=O)=O)c1)C1CCOCC1,-5.968%
20,CC1CN(c2ncnc3sccc23)CCN1c1nccs1 (stereo not drawn),102.8%
21,CC(C)(C)n1ncc(NCC(O)c2ccccc2C(F)(F)F)c(Cl)c1=O (stereo not drawn),100.7%
22,Cc1ncsc1CCN(C)C(=O)C(c1cccnc1)N1CCOCC1 (stereo not drawn),2.321%
23,O=C(NN1CCCc2ccccc21)c1c[nH]c(=O)[nH]1,-8.796%
24,O=C(N1CCOCC1)N1CCc2[nH]nc(COc3cccc(Cl)c3)c2C1,2.718%
25,O=C(c1csc(-c2cccs2)n1)N1CCN2CCCCC2C1 (stereo not drawn),1.576%
26,CCN1CCN(C(=O)CCC2CCN(C(C)CCC(=O)OC)CC2)CC1 (stereo not drawn),-3.151%

row,SMILES,Percent Effect
1,Cc1nc(NC(=O)OC(C)(C)C)sc1C(N)=O,1.161%
2,O=C(COCc1nc(-c2ccncc2)no1)N1CCCC1,-11.18%
3,O=C(NC1=NCCCN1c1ccc(Cl)cc1)c1cccc(Cl)c1,17.77%
4,CCc1cc(C(=O)N2CCCn3nc(CCC(=O)O)cc3C2)cs1,-7.139%
5,CC1c2ncc(CNC(=O)C3CC3)n2CCN1Cc1nccs1.O=C(O)C(F)(F)F (stereo not drawn),120.4%
6,CCNC(=O)[C@@H]1C[C@@H](NC(=O)c2cc(C)on2)CN1Cc1ccccn1,121.6%
7,O=C(c1cccc(Cl)c1F)N1CCOC2(CNCCOC2)C1 (stereo not drawn),-25.29%
8,Cc1nc2n(n1)CC(NCC(=O)NCCCOC(C)C)CC2 (stereo not drawn),-9.274%
9,O=C(Cc1cccc(F)c1F)N1CCOC(c2cccc(O)c2)C1 (stereo not drawn),-10.07%
10,CC(CNC(=O)c1ccon1)Oc1cccc(Br)c1 (stereo not drawn),-16.92%
11,Cc1ccc(CN2CC[C@H]3CO[C@H](CN(C)Cc4ccco4)[C@H]3C2)s1.O=C(O)C(F)(F)F.O=C(O)C(F)(F)F,10.16%
12,CC(=O)N1CC2(CCCN(Cc3ccc(Cl)cc3)C2)Cc2ccccc21 (stereo not drawn),131.8%
13,O=C(c1cscn1)N1C[C@@H](Oc2cccnc2)[C@H]2OCCC[C@H]21,101.6%
14,O=C(c1nc(-c2ccc3cc[nH]c3c2)no1)N1CCCC1,5.655%
15,Cc1ncnc2c1CCN(C(=O)c1ccsc1)CC2,-12.52%
16,COCCC1(CO)CCCN(Cc2ccc(C(F)(F)F)nc2)C1 (stereo not drawn),4.896%
17,Cc1cc(-n2cnnn2)n2ncnc2n1,118.9%
18,COC(=O)C(C)CN(C)S(=O)(=O)c1c(Br)cc2[nH]c(=O)oc2c1Cl (stereo not drawn),24.19%
19,COc1ncccc1CNCc1c(C(C)C)nn(C)c1Cl,-10.74%
20,CNC(=O)c1ccc(NC(=O)NC(C)CCc2cccn2C)c(C)c1 (stereo not drawn),7.929%
21,CN(Cc1cccs1)C1CCC[C@@H]2CN(C(=O)c3cnccn3)C[C@H]12.O=C(O)C(F)(F)F (stereo partly drawn),14.26%
22,CCOC1CC2(CCN(C(C)=O)CC2)c2cc(F)ccc21 (stereo not drawn),-13.1%
23,O=S1(=O)NC(c2ccnc(N3CCCC3)n2)=Nc2ccccc21,149.4%
24,CCCc1cc(C(=O)N[C@H](C)[C@@H](O)c2ccc(O)cc2)n(C)n1,110%
25,Cc1nn(CC(=O)N2CCC(Nc3cccnn3)CC2)c(C)c1Cl,-11.96%
26,O=C(COc1ccccc1F)NCCC(O)c1ccco1 (stereo not drawn),-8.311%

row,SMILES,Percent Effect
1,O=C(Nc1cc(Cl)ccc1Cl)NC1CCN(C2CCOC2)CC1 (stereo not drawn),-16.63%
2,CC(=O)NCC(=O)N1CCc2nc(-c3ccccc3)nc(C)c2CC1,-15.18%
3,Cc1ccc(F)c2c1CCCN2C(=O)c1cn(CC(=O)N(C)C)nn1,122.6%
4,COc1ccc(C(C)NC(=O)Nc2nnc(C)s2)cc1OC (stereo not drawn),6.701%
5,CC(=O)NCC(=O)N1CCN(Cc2ccncc2)c2ncccc2C1,-10.24%
6,O=C(COc1ccc(Cl)cc1)Nc1cnc(N2CCOCC2)nc1,-3.73%
7,CN[C@@H]1CCC[C@@H](Oc2ccccc2Oc2ccc(C)cc2)[C@@H]1O,109.8%
8,Cc1cccc(C(=O)N2CC(C(=O)NCC3CC3)C3(CCOCC3)C2)n1.O=C(O)C(F)(F)F (stereo not drawn),-7.832%
9,CN(Cc1ccco1)Cc1ccccc1CNC(=O)c1cnc[nH]1,-12.45%
10,Cn1ccnc1CN1CCc2c(COCC3CC3)nn(C)c2C1,104.2%
11,Cc1nc2cc(C(=O)N3CCCC(n4cncn4)C3)ccc2n1C (stereo not drawn),-4.268%
12,Cc1nc2c(c(NCc3ccccc3)n1)CCN(C(=O)C1CCC1)CC2,-5.333%
13,Cc1noc2ncc(C(=O)NCC3CCOC3)cc12 (stereo not drawn),-15.76%
14,COCCN1C(=O)CC[C@]12CC[C@@H](NCc1cccnc1OC)CC2.O=C(O)C(F)(F)F.O=C(O)C(F)(F)F,-1.329%
15,Nc1cc(O)nc(CCNC(=O)CC[C@@H]2CCCN3CCCC[C@H]23)n1,-22.38%
16,CC1CCN(C(=O)c2ccnc(-n3cncn3)c2)c2ccccc21 (stereo not drawn),8.063%
17,O=C(NCC1CC1)[C@H]1CN(Cc2nccs2)C[C@H]2OCC[C@@H]12.O=C(O)C(F)(F)F,-15.61%
18,COCc1ncc(CN2CCN(C)C(=O)C2C)cn1 (stereo not drawn),4.151%
19,O=C(NCCc1cccs1)NC1CCN(c2ncccn2)CC1,110.6%
20,CN(C)CCNC(=O)c1nc2c(o1)CN(c1ncccn1)C2,-6.07%
21,CC(OCC1CC1)C(=O)N1CCCN(c2ncccc2C#N)CC1 (stereo not drawn),0.6677%
22,CC(Nc1ccn(CCS(C)(=O)=O)n1)c1ccc(C#N)cc1 (stereo not drawn),-8.389%
23,Cc1cc(C(=O)NCCSC2CCCC2)no1,-0.7527%
24,c1ccc(-c2n[nH]c(CCNc3nnc(C4CCC4)o3)n2)cc1,-23.29%
25,O=C(c1ccoc1)N1CCC2(CC1)COC(COCc1ccccn1)C2 (stereo not drawn),4.399%
26,O=C(Nc1cnc2n1CCCC2)c1cccc(-n2cnnc2)c1,-1.722%

row,SMILES,Percent Effect
1,CN1CCC(Oc2ccc(NC(=O)c3cccc(Cl)c3)cc2)CC1,-9.86%
2,Cc1ccc2c(n1)N(CCn1cccn1)CCN(CC1CC1)C2.O=C(O)C(F)(F)F.O=C(O)C(F)(F)F,102.9%
3,CC(C)c1nn(CC(=O)N2CCCCC2)c(=O)c2c1cnn2C(C)(C)C,-4.82%
4,Cc1nnc(CCNC(=O)Nc2ccc(S(C)(=O)=O)cc2)[nH]1,-1.089%
5,COc1ncc(C2(O)CCN(Cc3cccc(F)c3F)CC2)c(OC)n1.Cl,130.5%
6,Cc1nc(N2CCN(C)CC2)ncc1C(=O)N1CCN(C)CC1,120.1%
7,Cc1cc(CN2CCc3nn(C)c(=O)cc3C2)on1,13.66%
8,Cn1nccc1NC(=O)Cn1ccc(-c2ccc3c(c2)OCO3)n1,132.1%
9,O=C(c1cc(Cl)c2c(c1)OCO2)N1CCCC(n2ccnc2)C1 (stereo not drawn),1.53%
10,CC(=O)N1CCN([C@@H]2CC[C@@H](NC(=O)c3ccc(C)nc3)[C@H]2O)CC1,126.1%
11,CC(=O)N1Cc2ccccc2CC1C(=O)Nc1cc(C)ccn1 (stereo not drawn),-13.21%
12,COc1ccc(CC(C)(O)CNC(=O)Cc2cccs2)cc1 (stereo not drawn),5.181%
13,CCCS(=O)(=O)NCCc1ncc(CC)s1,98.37%
14,Cc1nc2c(c(NCCc3nc4c(s3)CCCC4)n1)CCNCC2,7.698%
15,CC(=O)Nc1ccc(Cl)c(C(=O)N(C)Cc2nc(C)c[nH]2)c1,-7.642%
16,Cc1nc(CN2CCN(C(=O)c3cc(C4CC4)on3)CC2)cs1,-4.93%
17,CCc1ncncc1C(=O)N1CCN(Cc2ccco2)CC1,2.127%
18,O=C(NCc1ccc2[nH]c(=O)[nH]c2c1)c1ccc(CN2CCCC2)o1,-9.598%
19,Cc1cc(C)c(CNC(=O)NCCNc2ncccn2)c(=O)[nH]1,-4.444%
20,CCCN1CCC(c2nc3ccc(-c4ccccc4)cn3n2)CC1.O=C(O)C(F)(F)F,132.6%
21,O=C(O)C(F)(F)F.O=C([C@@H]1CC[C@@H]2[C@@H](CCN2c2ccncn2)O1)N1CCCCO1,117.6%
22,Cn1cccc1C(=O)N1CCCCC12CC(=O)N(c1cccnc1)C2.O=C(O)C(F)(F)F (stereo not drawn),-1.407%
23,CNC(=O)CN1CCC(c2cc(OC)cc(OC)c2)C1 (stereo not drawn),8.564%
24,COc1ccc(-c2cc(N)ccn2)c(OC)c1OC,-25.01%
25,COc1cccc(CC(=O)N2CCCC(c3n[nH]c4nccnc34)C2)c1 (stereo not drawn),81.22%
